A short description of assay [1]: qHTS assay to identify small molecule antagonists of the thyroid receptor (TR) signaling pathway - cell viability counter screen (AID 743064). Also: nearly all actives have a fitted effect of over 50% in size. Also: potency is read from the fitted curve at half-maximal effect. In a few lines: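 Fluorescence from CellTiter-Fluor, added after 23.5 h exposure at 37 °C, reported viability of GH3.TRE-Luc cells co-treated with compound and 1 nM T3. Measured in the same wells as the luciferase TR readout.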
A general note: Quantitative high-throughput screening tests each substance at several concentrations.

For assay [2], the system named is thyroid hormone receptor (rat, GH3 cells). Description: qHTS assay to identify small molecule agonists of the thyroid receptor (TR) signaling pathway (AID 743066; calls by dose curve).
The target of assay [3] is Estrogen receptor (Homo sapiens) (UniProt P03372). Description: qHTS assay to identify small molecule antagonists of the estrogen receptor alpha (ER-alpha) signaling pathway (AID 743069; active = well fitted curve in the direction sought with a large enough effect in the signal ratio in the repeat runs, not every such curve was filed as active; inconclusive = weak or mixed curves, or effect the other way; inactive = no such curve, though single readings can be large or run the other way; the % refers to the signal ratio; also: potency is read from the fitted curve at half-maximal effect). In a few lines:
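HEK293 cells stably carrying an ER-alpha-UAS-bla beta-lactamase reporter were pre-cultured overnight in 2% charcoal-stripped FBS medium. Test compounds in DMSO were added together with 17beta-estradiol for 18 hr at 37C. Read-out was fluorescence after 2 hr with LiveBLAzer B/G FRET substrate at room temperature.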

Assay [4] can be described thus: qHTS assay to identify small molecule antagonists of the estrogen receptor alpha (ER-alpha) signaling pathway - cell viability counter screen (AID 743074; calls by dose curve; also: nearly all actives have a fitted effect of over 45% in size; also: potency is read from the fitted curve at half-maximal effect).
For assay [5], the target named is Estrogen receptor (Homo sapiens) (UniProt P03372). Description: qHTS assay to identify small molecule agonists of the estrogen receptor alpha (ER-alpha) signaling pathway (AID 743075; calls by dose curve; also: potency is read from the fitted curve at half-maximal effect).
Chain of Estrogen receptor (Homo sapiens) (P03372 whole entry, looked up): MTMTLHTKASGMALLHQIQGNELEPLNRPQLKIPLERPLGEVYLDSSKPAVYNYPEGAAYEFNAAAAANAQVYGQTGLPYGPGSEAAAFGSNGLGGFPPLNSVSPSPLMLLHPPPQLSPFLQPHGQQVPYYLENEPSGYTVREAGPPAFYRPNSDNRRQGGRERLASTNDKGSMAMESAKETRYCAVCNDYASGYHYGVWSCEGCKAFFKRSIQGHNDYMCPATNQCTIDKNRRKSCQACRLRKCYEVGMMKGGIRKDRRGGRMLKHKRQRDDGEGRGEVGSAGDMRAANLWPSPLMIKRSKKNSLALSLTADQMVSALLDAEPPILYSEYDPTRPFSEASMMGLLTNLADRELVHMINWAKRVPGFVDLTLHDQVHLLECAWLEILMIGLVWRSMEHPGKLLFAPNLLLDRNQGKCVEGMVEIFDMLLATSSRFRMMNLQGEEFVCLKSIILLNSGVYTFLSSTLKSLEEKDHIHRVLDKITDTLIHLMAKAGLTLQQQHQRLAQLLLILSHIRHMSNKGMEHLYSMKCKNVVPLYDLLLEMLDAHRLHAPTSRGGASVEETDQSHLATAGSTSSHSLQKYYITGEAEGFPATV
The target is the same in assay [6]. Briefly: qHTS assay to identify small molecule agonists of the estrogen receptor alpha (ER-alpha) signaling pathway using the BG1 cell line (AID 743079). Also: nearly all actives have a fitted effect of over 20% in size.
The nature of assay [7]: qHTS assay to identify small molecule antagonists of the estrogen receptor alpha (ER-alpha) signaling pathway using the BG1 cell line (AID 743080; calls by dose curve;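 also: BG1 cells stimulated with 17beta-estradiol alongside compound; nearly all actives have a fitted effect of over 25% in size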; also: potency is read from the fitted curve at half-maximal effect). The method in brief:
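Seeding, 24 h rest, compound transfer from DMSO, 17beta-estradiol addition, 21.5 h incubation, CellTiter-Fluor (30 min, 37 C), then ONE-Glo (30 min, room temperature): this sequence was run on BG1-Luc-4E2 reporter cells.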

The nature of assay [8]: qHTS assay to identify small molecule antagonists of the estrogen receptor alpha (ER-alpha) signaling pathway using the BG1 cell line - cell viability counter screen (AID 743081).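 Also: compound given together with 17beta-estradiol as the ER stimulus; nearly all actives have a fitted effect of over 45% in size.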 Also: potency is read from the fitted curve at half-maximal effect.
A further assay deals with Aromatase (Homo sapiens) (UniProt P11511). Briefly: qHTS assay to identify aromatase inhibitors (AID 743083). Also: nearly all actives have a fitted effect of over 55% in size. Also: potency is read from the fitted curve at half-maximal effect.
Chain of Aromatase (Homo sapiens) (P11511 whole entry, looked up): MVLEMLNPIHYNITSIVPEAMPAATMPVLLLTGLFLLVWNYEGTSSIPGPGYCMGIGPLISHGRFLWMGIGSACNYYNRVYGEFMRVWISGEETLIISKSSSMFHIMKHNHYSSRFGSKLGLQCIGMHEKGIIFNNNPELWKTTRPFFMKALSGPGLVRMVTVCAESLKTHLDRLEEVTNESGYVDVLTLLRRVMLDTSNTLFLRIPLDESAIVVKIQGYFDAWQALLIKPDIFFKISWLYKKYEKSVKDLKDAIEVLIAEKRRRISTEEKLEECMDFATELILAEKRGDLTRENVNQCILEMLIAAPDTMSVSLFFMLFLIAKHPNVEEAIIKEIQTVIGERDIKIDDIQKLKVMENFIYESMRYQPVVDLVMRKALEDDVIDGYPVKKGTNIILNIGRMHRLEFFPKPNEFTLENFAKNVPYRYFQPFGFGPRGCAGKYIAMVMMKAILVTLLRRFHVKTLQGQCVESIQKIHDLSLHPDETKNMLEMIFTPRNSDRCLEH
The nature of assay [9]: qHTS assay to identify aromatase inhibitors - cell viability counter screen (AID 743084).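 Also: cells stimulated with testosterone during compound exposure; nearly all actives have a fitted effect of over 55% in size.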 Also: potency is read from the fitted curve at half-maximal effect.
Assay [10] addresses Aryl hydrocarbon receptor (Homo sapiens) (UniProt P35869). Briefly: qHTS assay to identify small molecule that activate the aryl hydrocarbon receptor (AhR) signaling pathway (AID 743085). Also: nearly all actives have a fitted effect of over 15% in size. Also: potency is read from the fitted curve at half-maximal effect.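 As to activation: HG2L7.5c1 human HepG2 liver cells with stably integrated DRE-driven firefly reporter; series mostly up to about 70 µM.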 In a few lines: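 Cell line HG2L7.5c1 (human hepatoma, 20× DRE-luc). Plated, 5 h 37C, compound/DMSO added, 24 h 37C. CellTiter-Fluor 30 min 37C → fluorescence; then ONE-Glo 30 min RT → luminescence.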

A short description of assay [11]: qHTS assay to identify small molecule that activate the aryl hydrocarbon receptor (AhR) signaling pathway - cell viability counter screen (AID 743086). Also: nearly all actives have a fitted effect of over 45% in size. Also: potency is read from the fitted curve at half-maximal effect. The method in brief:
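HepG2-AhR-luc (HG2L7.5c1) cells, 4000/well, were preincubated 5 h at 37C, exposed to compound in qHTS format for 24 hr at 37C, then given CellTiter-Fluor for 30 min; viability was read as fluorescence in the reporter wells.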

Assay [12] deals with Peroxisome proliferator-activated receptor gamma (Homo sapiens) (UniProt P37231). Briefly: qHTS assay to identify small molecule agonists of the peroxisome proliferator-activated receptor gamma (PPARg) signaling pathway (AID 743094; active = well fitted activation curve with a large enough effect in the signal ratio in the repeat runs, not every such curve was filed as active; inconclusive = weak or mixed curves, or effect the other way; inactive = no such curve, though single readings can be large or run the other way; the % refers to the signal ratio; also: potency is read from the fitted curve at half-maximal effect). The method in brief: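 Compounds dissolved in DMSO were added to PPARg UAS-bla HEK293H cells for 17 h at 37C, and reporter expression was quantified by fluorescence intensity after 1 h with LiveBLAzer B/G FRET substrate.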
Chain of Peroxisome proliferator-activated receptor gamma (Homo sapiens) (P37231 whole entry, looked up): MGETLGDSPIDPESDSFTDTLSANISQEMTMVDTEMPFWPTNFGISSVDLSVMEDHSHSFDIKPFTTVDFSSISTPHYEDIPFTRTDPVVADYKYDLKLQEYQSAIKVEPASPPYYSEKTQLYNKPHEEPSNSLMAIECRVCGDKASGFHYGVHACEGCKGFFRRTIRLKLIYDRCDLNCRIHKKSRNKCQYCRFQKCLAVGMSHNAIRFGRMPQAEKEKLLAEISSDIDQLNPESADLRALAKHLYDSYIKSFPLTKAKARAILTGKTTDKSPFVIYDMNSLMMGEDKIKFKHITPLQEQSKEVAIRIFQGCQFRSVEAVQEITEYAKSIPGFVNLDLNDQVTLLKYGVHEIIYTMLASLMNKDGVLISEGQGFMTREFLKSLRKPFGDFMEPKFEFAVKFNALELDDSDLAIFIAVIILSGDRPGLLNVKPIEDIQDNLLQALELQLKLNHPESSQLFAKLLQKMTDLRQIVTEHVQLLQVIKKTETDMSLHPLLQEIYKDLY

Assay [13] in a line: qHTS assay to identify small molecule antagonists of the thyroid receptor (TR) signaling pathway (AID 743065). Also: potency is read from the fitted curve at half-maximal effect; nearly all actives have a fitted effect of over 55% in size. In a few lines:
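GH3.TRE-Luc rat pituitary cells carrying two TR response elements driving luciferase were plated for 4 h, given compound plus 1 nM T3 (final), and incubated 23.5 h at 37 C. ONE-Glo luminescence measured reporter inhibition; CellTiter-Fluor fluorescence tracked cytotoxicity.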

Assay [14] addresses Peroxisome proliferator-activated receptor gamma (Homo sapiens) (UniProt P37231). Briefly: qHTS assay to identify small molecule antagonists of the peroxisome proliferator-activated receptor gamma (PPARg) signaling pathway (AID 743191; calls by dose curve; also: potency is read from the fitted curve at half-maximal effect; nearly all actives have a fitted effect of over 30% in size). In a few lines:
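GeneBLAzer PPARg UAS-bla HEK293H cells carrying a UAS-driven beta-lactamase reporter were plated at 3000 cells/well, preincubated 5 h at 37C, then given compound for 17 h at 37C; LiveBLAzer B/G FRET substrate was read after 1 h at room temperature.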

Assay [15] in a line: qHTS assay to identify small molecule antagonists of the peroxisome proliferator-activated receptor gamma (PPARg) signaling pathway - cell viability counter screen (AID 743194). Also: nearly all actives have a fitted effect of over 55% in size. The method in brief:
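PPARg-UAS-bla HEK293H cells were plated, rested 5 h at 37 C, then treated with compounds plus rosiglitazone (50 nM final) for 17 h at 37 C; viability was then read by CellTiter-Glo luminescence after 30 min at room temperature.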

Assay [16] is described as follows: qHTS assay to identify small molecule agonists of the peroxisome proliferator-activated receptor delta (PPARd) signaling pathway - cell viability counter screen (AID 743211). Also: nearly all actives have a fitted effect of over 55% in size. Also: potency is read from the fitted curve at half-maximal effect. The method in brief:
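HEK293H PPARd-bla, 3000 cells/well; 5 h preincubation 37C/5% CO2; cpd in DMSO, 17 h 37C; B/G FRET substrate 2 h RT; CellTiter-Glo 30 min RT, luminescence.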

A short description of assay [17]: qHTS assay for small molecule activators of the heat shock response signaling pathway - cell viability counter screen (AID 743209). Also: potency is read from the fitted curve at half-maximal effect; nearly all actives have a fitted effect of over 50% in size. The method in brief: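 Readout: CellTiter-Glo luminescence, 30 min at room temperature. System: HSE-bla HeLa cells, 1500/well, plated overnight. Treatment: compounds in DMSO, 5 h at 37 C.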

We go through seven compounds from PubChem BioAssay (Tox21).

Structures are written as SMILES. “And” between values parts separate entries of the source, which are not always exact repeats. Equal entries are not always repeated. Some structures have more than one record in an assay (separate samples or runs), and their calls can disagree. The source made the active and inactive calls. Unless noted, calls follow the shape of the dose curve; as a rule, active = well fitted curve in the direction sought with a large enough effect in the repeat runs; inconclusive = weak or mixed curves; inactive = no such curve, though single readings can be large; an effect the other way counts as inactive or inconclusive.

Chain of Aryl hydrocarbon receptor (Homo sapiens) (P35869 whole entry, looked up): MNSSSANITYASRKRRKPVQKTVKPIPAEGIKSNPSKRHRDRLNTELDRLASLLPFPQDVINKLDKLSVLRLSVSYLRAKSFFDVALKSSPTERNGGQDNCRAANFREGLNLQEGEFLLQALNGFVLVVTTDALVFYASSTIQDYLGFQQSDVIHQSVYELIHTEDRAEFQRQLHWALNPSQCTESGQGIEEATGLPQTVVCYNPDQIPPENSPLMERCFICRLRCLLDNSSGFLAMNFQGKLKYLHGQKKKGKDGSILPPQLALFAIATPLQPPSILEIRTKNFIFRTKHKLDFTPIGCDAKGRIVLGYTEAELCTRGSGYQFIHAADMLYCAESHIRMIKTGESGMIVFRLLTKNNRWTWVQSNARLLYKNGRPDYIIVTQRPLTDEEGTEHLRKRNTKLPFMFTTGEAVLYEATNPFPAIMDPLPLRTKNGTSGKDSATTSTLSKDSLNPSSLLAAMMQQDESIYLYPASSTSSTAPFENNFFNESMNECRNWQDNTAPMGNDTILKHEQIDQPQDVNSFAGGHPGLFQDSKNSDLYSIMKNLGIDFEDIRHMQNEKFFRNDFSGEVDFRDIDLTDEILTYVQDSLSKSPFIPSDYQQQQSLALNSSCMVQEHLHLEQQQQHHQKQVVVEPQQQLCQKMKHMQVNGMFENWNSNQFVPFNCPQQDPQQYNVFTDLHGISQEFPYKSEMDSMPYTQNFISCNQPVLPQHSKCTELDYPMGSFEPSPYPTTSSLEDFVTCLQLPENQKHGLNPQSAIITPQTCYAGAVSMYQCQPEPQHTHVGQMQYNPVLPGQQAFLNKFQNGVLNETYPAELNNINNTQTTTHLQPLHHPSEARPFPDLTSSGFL

As to `CC(C)(C)c1ccc2c(S(=O)(=O)O)c(C(C)(C)C)ccc2c1`, the Potency result in assay [1], in assay [2], in assay [3], in assay [4], in [5] and in assay [6] was “inactive” in each case. Also, the Potency entry (in assay [7]; in [8]; in the assay with Aromatase (Homo sapiens); in assay [9]; in assay [10]; in [11]) was “inactive” throughout. In [12], the Potency was 9.52 µM (active).
For the compound `CC[C@@]1([C@@H]2O[C@@H]([C@H]3O[C@@](O)(CO)[C@H](C)C[C@@H]3C)C[C@@H]2C)CC[C@H]([C@]2(C)CC[C@]3(C[C@H](O)[C@@H](C)[C@@H]([C@@H](C)[C@@H](OC)[C@H](C)C(=O)O)O3)O2)O1` (stereo in doubt), the Potency in assay [1] is 596 nM (active) and 376 nM (active); in assay [13] it was 376 nM (active) and 266 nM (active); in [8] it was 18.8 µM (active) and inactive. Further, the Potency entry (in assay [5]; in assay [6]; with Aromatase (Homo sapiens); in [9]; in [10]; in [11]) was “inactive” throughout.
As to `CC(=O)[C@]1(O)Cc2c(O)c3c(c(O)c2[C@@H](O[C@H]2C[C@H](N)[C@H](O)[C@H](C)O2)C1)C(=O)c1ccccc1C3=O`, the Potency in assay [1] was 119 nM (active); in [13] it was 119 nM (active); in [3], 4.77 µM [inconclusive] (active); in [5] it was 3.38 µM [inconclusive] (active); in [8], 3.35 µM (active); in the assay with Aromatase (Homo sapiens), 3.35 µM (active). The Potency was 13.3 µM (active) in assay [9], 13.3 µM (active) in assay [11] and 4.22 µM (active) in [14]. Further, the Potency entry in [15] and in assay [16] was “inactive” in each case.
In the case of `CCN1\C(=C/C=C/C=C/c2sc3ccccc3[n+]2CC)Sc2ccccc21`, the Potency is 5.96 µM (active) and 7.5 µM (active) in [1]; 2.37 µM (active) and 4.22 µM (active) in assay [13]; 67.4 nM (active) and 1.69 µM (active) in [4]; 1.88 µM (active) in [7]; 11.9 µM (active) in [8]; 5.96 µM (active) and 10.6 µM (active) in the assay with Aromatase (Homo sapiens). For the same compound, the Potency in assay [9] is 11.9 µM (active); in assay [11], 11.9 µM (active) and 23.7 µM (active). For the same compound, the Potency result in [5], in assay [10] and in assay [12] was “inactive” in each case.
For the compound `CO/N=C(\C(=O)N[C@@H]1C(=O)N2C(C(=O)O)=C(C[N+]3(C)CCCC3)CS[C@H]12)c1csc(N)n1`, the Potency result in [1], in [2], in [3], in assay [4], in assay [5] and in assay [6] was “inactive” throughout. Moreover, the Potency entry (in [7]; in assay [8]; with Aromatase (Homo sapiens); in assay [9]; in assay [10]; in assay [11]) was “inactive” each time. Also, in assay [12], the Potency result is “inactive”.
On to `CCCCCCCCCCCCCCCCCCNC(=O)OC1CCN(C(=O)OC[C@H](COC(=O)N(Cc2cccc[n+]2CC)C(=O)c2ccccc2OC)OC)CC1`, for which the Potency in assay [1] was 15000 nM (active); in assay [13], 13300 nM (active); in assay [4], 23.9 µM (active); in the assay with Aromatase (Homo sapiens), 21.1 µM (active); in [9], 29.8 µM (active); in assay [17], 23.7 µM (active). Besides, the Potency in assay [16] was 10.6 µM (active). In addition, the Potency entry in [5] and in assay [10] was “inactive” in each case.
As for `C[C@]12O[C@H](C[C@]1(O)CO)n1c3ccccc3c3c4c(c5c6ccccc6n2c5c31)CNC4=O`, the Potency in assay [1] was 188 nM (active); in [13], 188 nM (active); in [4] it was 21.3 µM (active); in [8], 21.1 µM (active); with Aromatase (Homo sapiens), 2.11 µM (active); in assay [9], 23.7 µM (active). The figures for the Potency in [10] and in [11] were 0.531 µM (active) and 18.8 µM (active), respectively.
